Eight compounds from PubChem BioAssay (NCATS) can be followed below.

Records with an inconclusive call do not appear. Calls of active or inactive are those of the source. Unless noted, the call rests on the fitted dose curve; in most records, active means well fitted curve in the direction sought with a large enough effect; inconclusive means small, poorly fitted or top-dose-only effect, or another doubt; inactive means no such curve, though single readings can be large; an effect the other way counts as inactive or inconclusive.

In assay [1] the target is Thioredoxin reductase 1, cytoplasmic (Rattus norvegicus) (UniProt O89049). The experiment in a line: qHTS Assay for Substrates of Mammalian Selenoprotein Thioredoxin Reductase 1 (TrxR1) (AID 488772).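 Further: NADPH fluorescence in the first read after selenite addition and not the 8 min delta; series mostly up to about 57 µM; 0% is about no effect; a drop in NADPH fluorescence below the no-compound background marks a TrxR1 substrate.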 An outline of the steps:
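Quantitative HTS in Tris-HCl buffer at pH 7.5 with EDTA and Tween-20, using rat TrxR1, 400 uM NADPH and 400 uM selenite (final). A fall in initial NADPH fluorescence relative to background marked substrate behaviour.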
(qHTS replaces the single test concentration by a dilution series.)

Assay [2] has the same target. Kind of assay: qHTS Assay for Inhibitors of Mammalian Selenoprotein Thioredoxin Reductase 1 (TrxR1) (AID 488773). Further: nearly all actives have a fitted effect of over 40% in size. Further: potency means the concentration at half of the fitted maximal effect. The note with it: Potency: inhibition. In a few lines:
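Steps: enzyme (90 nM) plus NADPH (400 uM final), 5 min at ~22 deg C; compound added, 15 min; selenite (400 uM final) added; fluorescence followed for 8 min. Concentration-response curves derived from the normalized delta values.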

Assay [3] addresses Flap endonuclease 1 (Homo sapiens) (UniProt P39748). Kind of assay: qHTS Validation Assay for the Inhibitors of Human Flap endonuclease 1 (FEN1) (AID 488816). Further: on the % scale 0 is the no-effect control and ±100 the full control effect. In a few lines: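 Readings taken at 0 and 15 min after starting the reaction with 50 nM (final) substrate supplied the signal. Compounds had first sat with 10 nM FEN1 reagent for 15 min at room temperature. Values come from Hill-equation concentration-response fits.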

The target of assay [4] is M-phase phosphoprotein 8 (Homo sapiens) (UniProt Q99549). The experiment in a line: qHTS Validation Assay for Inhibitors for MPP8 Chromodomain Interactions with Methylated Histone Tails (AID 488949). Further: nearly all actives have a fitted effect of over 55% in size. Further: potency means the concentration at half of the fitted maximal effect. An outline of the steps: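 AlphaScreen proximity signal from streptavidin donor and Ni-chelate acceptor beads (10 ug/mL each) reported binding of MPP8 to trimethyl-K9 H3(1-18) peptide, both at 50 nM. The complex formed 30 min before a 30 min compound exposure at room temperature, in PBS pH 7.4.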

Assay [5] deals with Chromobox protein homolog 1 (Homo sapiens) (UniProt P83916). The experiment in a line: qHTS Validation Assay for Inhibitors of HP1-beta Chromodomain Interactions with Methylated Histone Tails (AID 488953). Further: nearly all actives have a fitted effect of over 50% in size. Further: potency means the concentration at half of the fitted maximal effect. In a few lines:
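HP1-beta (50 nM) was preincubated 30 min at room temperature with biotinylated H3(1-18)K9me3 peptide (50 nM) in PBS pH 7.4, 0.01% Tween-20, then with compounds 30 min. AlphaScreen signal was read after streptavidin donor/nickel chelate acceptor beads (10 ug/mL final).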

Assay [6] deals with Methanococcus maripaludis chaperonin (MmCpn) (UniProt Q6LX38). Kind of assay: High-Throughput Screening for Modulators of Cytosolic Chaperonin Activity: MmCpn Primary Screen (AID 488978).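 Further: 50 nM MmCpn enzyme hydrolysing 30 µM ATP at 37 °C; 0% is about no effect.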 In a few lines: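 ATPase activity of 50 nM MmCpn was assayed with 30 uM ATP, 10 minutes at 37C, after a 5 min compound preincubation at room temperature. ADP production was read as HTRF emission at 590 and 665 nm.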

The target of assay [7] is D(1A) dopamine receptor (Homo sapiens) (UniProt P21728). The experiment in a line: HTS Assay for Allosteric Agonists of the Human D1 Dopamine Receptor: Primary Screen for Agonists (AID 488981). Further: 0% is about no effect. An outline of the steps: (§1)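 Calcium flux in an inducible, force-coupled HEK293 Trex D1 line (overnight at 30 C): agonist mode is the 180 s kinetic read after compound; potentiator mode is the following 180 s read after dopamine at EC20.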

For assay [8] the target is unchanged. The experiment in a line: HTS Assay for Allosteric Agonists of the Human D1 Dopamine Receptor: Primary Screen for Antagonists (AID 488983).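 Further: calcium flux response to an EC80 dopamine challenge measured with no-wash dye; nearly all actives have a fitted effect of over 65% in size.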 Further: potency means the concentration at half of the fitted maximal effect. An outline of the steps:
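Tetracycline-induced HEK293 T-REx cells expressing force-coupled D1 were plated overnight at 30 C, dye-loaded for calcium, and read kinetically. Compounds were pinned in, then an EC80 dopamine challenge followed after 180 s to reveal antagonism.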

Assay [9] can be described thus: qHTS for Inhibitors of Cell Surface uPA Generation: Validation Assay (AID 493164).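 Further: RAW 264.7 macrophage cells exposed to compound for 18 h; 0% is about no effect.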 An outline of the steps:
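RAW 264.7, 4000 cells/well, o/n plating; cpd 7-pt 1:5 dilution 2.45 nM–38.3 uM final; 18 h, 37 C/5% CO2; ATP-Lite, 5 s luminescence exposure.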

Assay [10] has as its target Transient receptor potential cation channel subfamily V member 1 (Homo sapiens) (UniProt Q8NER1). Kind of assay: HTS Assay for Compounds that Act as Enhancers of the Vanilloid Receptor 1 (AID 488979). Further: 0% is about no effect. An outline of the steps:
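Calcium influx kinetics via Fluo-8 (480/520 nm) in TRPV1-expressing cells, 2000/well cultured overnight at 35.5C. Compound-alone read 3 min (agonist phase), followed by EC20 capsaicin challenge for 2 min (enhancer phase).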

Assay [11] addresses Thyrotropin receptor (Homo sapiens) (UniProt P16473). Kind of assay: qHTS Assay for Antagonists of the Thyroid Stimulating Hormone Receptor (AID 488980). Further: series mostly up to about 58 µM; 0% is about no effect. In a few lines:
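Inhibition of cAMP raised by EC80 TSH (4 nM final) was read by HTRF, with lysate cAMP competing against cAMP-d2 for cryptate antibody after 30 min at room temperature. The cells were transfected HEK293 held in phosphodiesterase inhibitor RO 20-1724 at 70 uM.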

The nature of assay [12]: Validation screen for small molecules that induce genotoxicity in human embryonic kidney (HEK293T) cells expressing luciferase-tagged ELG1 (AID 493106). Further: 0% is about no effect. An outline of the steps: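 HEK293T cells expressing luciferase-tagged ELG1 were exposed to compound or DMSO vehicle for 16 hr at 37 °C, 5% CO2. Genotoxic stress raises ELG1 levels, so increased luciferase signal after ONE-Glo addition and 30 min at room temperature marks hits.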

Assay [13] deals with ATPase family AAA domain-containing protein 5 (Homo sapiens) (UniProt Q96QE3). Kind of assay: Validation screen for small molecules that inhibit ELG1-dependent DNA repair in human embryonic kidney (HEK293T) cells expressing luciferase-tagged ELG1 (AID 493107).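 Further: cells co-treated with the DNA-damaging agent 5-fluorouridine alongside compound; series mostly up to about 46 µM; on the % scale 0 is the no-effect control and ±100 the full control effect; inhibitors lower the ELG1-luciferase luminescence signal; nearly all actives have a fitted effect of over 70% in size.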 An outline of the steps:
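HEK293T cells expressing luciferase-tagged ELG1 were co-treated with 5-fluorouridine and compound or DMSO for 16 hr at 37 °C, 5% CO2. Luciferase activity was then read with ONE-Glo after 30 min at room temperature; suppressed signal indicates blocked ELG1 function.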

For assay [14], the target named is Thyrotropin-releasing hormone receptor (Homo sapiens) (UniProt P34981). Kind of assay: qHTS for Small Molecule Agonists and Allosteric Enhancers of Human TRH Receptor: Validation Screen for Agonists (AID 493127;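 active means calcium activation more than 3 SD above the typical response in the agonist read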;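 further: intracellular calcium rise by fluo-8 fluorescence before TRH EC20 addition; 0% is about no effect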). The note with it: TRH receptor agonist cell assay; at 2 µM; stronger effect = higher value. In a few lines:
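TRHR-expressing cells were plated overnight in serum-containing medium, then loaded with fluo-8 calcium dye at room temperature for 30 min–1.5 h. After a 10 s baseline, compound was pin-transferred and calcium fluorescence (ex 480/em 530) read kinetically for agonist response.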

Assay [15] can be described thus: Nrf2 qHTS screen for inhibitors: Validation (AID 493153; active means well fitted inhibition curve with a large enough effect in the main read-out, with a control signal flat, not every such curve was filed as active). Particulars: Potency: luciferase luminescence; viability change: measured here: cytotoxicity max response. In a few lines: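 A549 cells carrying an ARE-driven firefly luciferase reporter, in 5% FBS OPTI-MEM, were treated with compounds in concentration-response for 18-24 h at 37°C. Viability was read by CellTiter-Fluor fluorescence, then Nrf2 activity by luciferase luminescence.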

Assay [16] is described as follows: Validation screen for small molecules that induce DNA re-replication in SW480 colon adenocarcinoma cells (AID 504364). Further: 0% is about no effect. An outline of the steps:
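SW480 cells seeded at 250 per well were exposed to compound or DMSO for 48 hr at 37 C, 5% CO2, then stained with Hoechst for 40 min. DNA content per nucleus was imaged (405 nm ex, 500-530 nm em).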

Assay [17] addresses D(1A) dopamine receptor (Homo sapiens) (UniProt P21728). Kind of assay: HTS Assay for Allosteric Agonists of the Human D1 Dopamine Receptor: Primary Screen for Potentiators (AID 488982). Further: 0% is about no effect. An outline of the steps: as §1
Assay [18] deals with Galactokinase (Homo sapiens) (UniProt P51570). The experiment in a line: qHTS Validation Assay for Inhibitors of Human Galactokinase (GALK) (AID 493189). Further: 0% is about no effect. In a few lines:
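Inhibition was measured as remaining ATP, detected by luciferase luminescence after a 1 h room-temperature reaction. Final conditions: 5 nM GALK, 100 uM galactose, 35 uM ATP, pH 8.0 HEPES buffer.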

Chain of Galactokinase (Homo sapiens) (P51570 whole entry, looked up): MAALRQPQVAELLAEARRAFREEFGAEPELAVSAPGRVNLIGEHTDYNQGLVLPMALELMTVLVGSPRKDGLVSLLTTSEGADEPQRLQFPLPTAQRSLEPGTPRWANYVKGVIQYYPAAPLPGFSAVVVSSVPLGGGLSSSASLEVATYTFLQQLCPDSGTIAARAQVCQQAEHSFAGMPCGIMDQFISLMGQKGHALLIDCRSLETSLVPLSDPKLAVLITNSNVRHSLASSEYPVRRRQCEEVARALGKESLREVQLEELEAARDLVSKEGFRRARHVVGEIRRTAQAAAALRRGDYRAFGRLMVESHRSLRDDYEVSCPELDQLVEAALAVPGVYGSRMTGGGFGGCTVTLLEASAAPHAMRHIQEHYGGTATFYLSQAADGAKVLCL
Chain of Chromobox protein homolog 1 (Homo sapiens) (P83916 whole entry, looked up): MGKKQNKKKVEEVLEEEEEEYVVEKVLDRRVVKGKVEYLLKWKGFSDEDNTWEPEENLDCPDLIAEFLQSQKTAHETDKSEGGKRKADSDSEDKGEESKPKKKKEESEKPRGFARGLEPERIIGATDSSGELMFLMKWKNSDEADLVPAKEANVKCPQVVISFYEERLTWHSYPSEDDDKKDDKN
Chain of ATPase family AAA domain-containing protein 5 (Homo sapiens) (Q96QE3 whole entry, looked up, the tested form may be a part): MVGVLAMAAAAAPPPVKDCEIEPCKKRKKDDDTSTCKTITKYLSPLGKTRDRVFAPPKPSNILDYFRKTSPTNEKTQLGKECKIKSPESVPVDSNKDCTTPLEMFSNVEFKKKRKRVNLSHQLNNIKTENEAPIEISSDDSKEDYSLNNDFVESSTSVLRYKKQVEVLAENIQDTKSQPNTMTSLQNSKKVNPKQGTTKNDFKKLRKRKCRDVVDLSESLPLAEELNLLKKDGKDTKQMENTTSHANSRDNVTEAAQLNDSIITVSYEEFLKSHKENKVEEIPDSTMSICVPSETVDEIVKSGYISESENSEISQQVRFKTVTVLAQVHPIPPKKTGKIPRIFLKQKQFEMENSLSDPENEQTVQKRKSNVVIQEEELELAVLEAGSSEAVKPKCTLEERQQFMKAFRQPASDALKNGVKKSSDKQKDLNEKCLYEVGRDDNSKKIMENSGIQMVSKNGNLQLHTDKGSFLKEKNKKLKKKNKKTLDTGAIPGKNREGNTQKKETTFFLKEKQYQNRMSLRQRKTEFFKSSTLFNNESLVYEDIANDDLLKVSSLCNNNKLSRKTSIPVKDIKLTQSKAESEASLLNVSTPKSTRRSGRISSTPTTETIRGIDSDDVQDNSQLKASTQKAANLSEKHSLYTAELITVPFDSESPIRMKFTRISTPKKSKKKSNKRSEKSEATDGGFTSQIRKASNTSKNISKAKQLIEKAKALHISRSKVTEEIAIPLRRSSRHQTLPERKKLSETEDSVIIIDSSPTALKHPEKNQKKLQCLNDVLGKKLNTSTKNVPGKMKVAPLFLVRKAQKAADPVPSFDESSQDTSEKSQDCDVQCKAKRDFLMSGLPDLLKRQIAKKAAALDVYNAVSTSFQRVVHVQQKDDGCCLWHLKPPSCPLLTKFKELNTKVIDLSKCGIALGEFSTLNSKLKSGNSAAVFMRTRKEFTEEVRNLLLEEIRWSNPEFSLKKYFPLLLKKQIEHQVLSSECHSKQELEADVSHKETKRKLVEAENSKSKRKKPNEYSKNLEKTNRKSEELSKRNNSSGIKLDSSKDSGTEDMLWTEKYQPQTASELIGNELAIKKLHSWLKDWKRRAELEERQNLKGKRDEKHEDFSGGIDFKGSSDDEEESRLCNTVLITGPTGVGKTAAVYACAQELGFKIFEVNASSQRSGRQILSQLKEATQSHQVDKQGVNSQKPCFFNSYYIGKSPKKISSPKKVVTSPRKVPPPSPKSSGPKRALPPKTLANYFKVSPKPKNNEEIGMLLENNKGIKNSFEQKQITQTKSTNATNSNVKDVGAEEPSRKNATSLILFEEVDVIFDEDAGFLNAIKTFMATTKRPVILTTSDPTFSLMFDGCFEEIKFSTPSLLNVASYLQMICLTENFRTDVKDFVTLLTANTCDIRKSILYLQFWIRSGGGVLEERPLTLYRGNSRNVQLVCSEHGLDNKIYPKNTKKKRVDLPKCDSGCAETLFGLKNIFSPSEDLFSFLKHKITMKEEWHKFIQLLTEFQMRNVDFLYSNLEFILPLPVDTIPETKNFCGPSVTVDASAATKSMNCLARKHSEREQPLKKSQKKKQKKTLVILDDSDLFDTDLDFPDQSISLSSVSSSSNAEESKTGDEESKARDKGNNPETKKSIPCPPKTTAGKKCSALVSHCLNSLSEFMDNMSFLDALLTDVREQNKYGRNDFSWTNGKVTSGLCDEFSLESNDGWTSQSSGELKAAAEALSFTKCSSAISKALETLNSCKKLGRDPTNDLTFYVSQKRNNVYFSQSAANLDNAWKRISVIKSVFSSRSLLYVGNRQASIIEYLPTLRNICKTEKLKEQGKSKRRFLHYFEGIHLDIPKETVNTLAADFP
Chain of M-phase phosphoprotein 8 (Homo sapiens) (Q99549 whole entry, looked up): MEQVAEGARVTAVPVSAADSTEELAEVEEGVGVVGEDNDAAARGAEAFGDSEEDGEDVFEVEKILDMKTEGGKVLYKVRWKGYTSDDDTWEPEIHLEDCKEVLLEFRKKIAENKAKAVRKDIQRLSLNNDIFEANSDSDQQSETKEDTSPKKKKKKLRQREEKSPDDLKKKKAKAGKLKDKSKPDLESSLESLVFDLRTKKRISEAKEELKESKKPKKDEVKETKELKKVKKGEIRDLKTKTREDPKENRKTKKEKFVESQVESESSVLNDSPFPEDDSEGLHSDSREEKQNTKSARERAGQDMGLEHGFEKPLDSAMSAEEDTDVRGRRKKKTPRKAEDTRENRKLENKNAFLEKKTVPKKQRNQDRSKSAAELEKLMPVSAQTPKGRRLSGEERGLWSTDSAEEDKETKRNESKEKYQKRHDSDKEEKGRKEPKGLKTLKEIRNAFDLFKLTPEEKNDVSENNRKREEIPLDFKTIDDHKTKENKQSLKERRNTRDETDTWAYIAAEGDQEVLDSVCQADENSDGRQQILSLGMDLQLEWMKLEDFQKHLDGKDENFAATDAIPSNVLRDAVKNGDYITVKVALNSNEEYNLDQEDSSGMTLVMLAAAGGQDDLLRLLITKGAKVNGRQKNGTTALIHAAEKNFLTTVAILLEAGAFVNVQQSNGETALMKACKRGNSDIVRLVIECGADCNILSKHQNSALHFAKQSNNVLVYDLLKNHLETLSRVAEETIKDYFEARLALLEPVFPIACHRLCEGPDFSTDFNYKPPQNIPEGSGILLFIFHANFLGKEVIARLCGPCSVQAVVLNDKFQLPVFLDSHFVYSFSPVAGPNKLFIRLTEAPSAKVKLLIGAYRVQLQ
Chain of Thyrotropin receptor (Homo sapiens) (P16473 whole entry, looked up): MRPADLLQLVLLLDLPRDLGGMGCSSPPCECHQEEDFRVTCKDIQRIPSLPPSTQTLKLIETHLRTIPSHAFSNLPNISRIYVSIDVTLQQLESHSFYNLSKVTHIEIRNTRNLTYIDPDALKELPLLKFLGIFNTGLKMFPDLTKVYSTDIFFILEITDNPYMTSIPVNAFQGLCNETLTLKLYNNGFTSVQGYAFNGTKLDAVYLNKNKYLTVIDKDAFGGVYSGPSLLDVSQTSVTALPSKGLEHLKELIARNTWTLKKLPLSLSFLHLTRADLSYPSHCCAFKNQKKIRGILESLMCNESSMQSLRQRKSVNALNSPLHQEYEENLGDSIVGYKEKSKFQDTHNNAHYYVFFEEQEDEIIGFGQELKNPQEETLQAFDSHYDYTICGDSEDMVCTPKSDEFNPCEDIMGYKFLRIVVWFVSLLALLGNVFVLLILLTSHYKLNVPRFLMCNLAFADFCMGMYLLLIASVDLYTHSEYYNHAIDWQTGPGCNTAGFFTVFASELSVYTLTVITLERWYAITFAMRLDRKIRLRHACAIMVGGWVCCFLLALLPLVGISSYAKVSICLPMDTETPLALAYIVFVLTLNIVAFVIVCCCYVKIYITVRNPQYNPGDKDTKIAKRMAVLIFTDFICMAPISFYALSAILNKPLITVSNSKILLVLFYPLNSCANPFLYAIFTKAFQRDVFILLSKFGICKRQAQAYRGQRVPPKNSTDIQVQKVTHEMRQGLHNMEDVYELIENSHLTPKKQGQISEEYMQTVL
Chain of Transient receptor potential cation channel subfamily V member 1 (Homo sapiens) (Q8NER1 whole entry, looked up): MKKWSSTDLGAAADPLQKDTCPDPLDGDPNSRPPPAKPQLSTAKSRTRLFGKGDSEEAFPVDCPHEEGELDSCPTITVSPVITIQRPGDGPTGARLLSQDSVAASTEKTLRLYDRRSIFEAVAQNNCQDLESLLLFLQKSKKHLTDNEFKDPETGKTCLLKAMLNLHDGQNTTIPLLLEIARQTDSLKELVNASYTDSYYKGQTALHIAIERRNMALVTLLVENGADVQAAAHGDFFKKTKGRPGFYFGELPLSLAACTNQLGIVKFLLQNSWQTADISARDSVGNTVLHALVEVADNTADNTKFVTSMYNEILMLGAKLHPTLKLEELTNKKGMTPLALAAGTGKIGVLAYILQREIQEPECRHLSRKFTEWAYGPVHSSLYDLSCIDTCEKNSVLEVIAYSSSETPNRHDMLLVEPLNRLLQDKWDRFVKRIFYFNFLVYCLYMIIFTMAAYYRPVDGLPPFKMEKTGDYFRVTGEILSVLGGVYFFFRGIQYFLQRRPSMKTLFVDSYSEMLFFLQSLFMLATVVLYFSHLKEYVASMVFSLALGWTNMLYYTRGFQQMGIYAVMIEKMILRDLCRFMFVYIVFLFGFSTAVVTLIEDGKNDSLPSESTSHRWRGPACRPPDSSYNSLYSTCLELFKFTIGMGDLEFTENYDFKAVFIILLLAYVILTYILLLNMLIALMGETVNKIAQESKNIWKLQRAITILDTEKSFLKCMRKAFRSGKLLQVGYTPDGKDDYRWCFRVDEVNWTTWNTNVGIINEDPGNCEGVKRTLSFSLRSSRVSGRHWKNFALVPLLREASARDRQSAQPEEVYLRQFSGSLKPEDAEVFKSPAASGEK

`NS(=O)(=O)C#Cc1ccccc1`: the Potency result in [1], in assay [3], in [4], in assay [5], in assay [7] and in [8] was “inactive” in each case. For the same compound, the Potency in [2] was 4.74 µM (active). Besides, the call in assay [6] and in assay [9] was inactive.
`NCCCCC(=O)O`: the Potency entry in [1], in assay [2], in assay [3], in assay [4], in assay [5] and in assay [7] was “inactive” each time. Moreover, the Potency entry in assay [8], in assay [12], in assay [13], in assay [15] and in [16] was “inactive” each time. Moreover, the outcome in [6], in assay [10] and in assay [11] was inactive. The activation in assay [14] is -0.25% (inactive). In assay [15], the viability change is 11.5%.
As for `CCCCCCCCc1ccc(-c2ccc(C(=O)O)cc2)cc1`, the Potency entry in assay [1], in assay [2], in assay [3], in [4], in assay [5] and in assay [7] was “inactive” each time. The Potency entry in [17], in [8], in assay [12] and in assay [13] was “inactive” each time. Also, the result in [6] and in assay [9] was inactive.
On to `O=C(O)CCCC[C@@H]1CCSS1`, for which the Potency entry in assay [1], in assay [2], in [3], in assay [4], in assay [5] and in assay [7] was “inactive” throughout. In addition, the Potency entry in assay [17], in assay [8], in [12], in assay [13], in assay [15] and in assay [18] was “inactive” throughout. The Potency result in assay [16] is “inactive”. Also, the call in assay [6], in [10] and in [11] was inactive. Besides, the activation in [14] is 0.438% (inactive). The viability change in assay [15] amounted to 5.5%.
For the compound `Fc1ccc(C(OCCCc2cnc[nH]2)c2ccc(F)cc2)cc1`, the Potency entry in [1], in assay [2], in assay [3], in assay [7], in assay [17] and in assay [8] was “inactive” throughout. Also, the Potency entry in assay [12], in assay [13], in assay [15], in assay [18] and in assay [16] was “inactive” each time. Also, the Potency was 50.1 µM (active) in [4] and 39.8 µM (active) in assay [5]. For the same compound, the outcome in assay [6], in assay [10] and in assay [11] was inactive. Besides, the activation in assay [14] is -5.06% (inactive). The compound also displayed a viability change in assay [15] of 0.0521%.
As to `CN(C)c1nc(N)c(C(=O)N=C(N)N)nc1Cl`, the Potency entry in [1], in [2], in assay [3], in assay [4], in assay [5] and in [7] was “inactive” each time. Moreover, the Potency entry in assay [17], in [8], in [12], in [15] and in assay [16] was “inactive” throughout. Further, the outcome in assay [6], in assay [10], in assay [11] and in assay [9] was inactive. The activation in [14] is 0.625% (inactive). Besides, the viability change in assay [15] turned out to be 1.27%.
As to `O=c1[nH]c2cc(Cl)c(Cl)cc2[nH]c1=O`, the Potency result in assay [1], in assay [2], in [3], in assay [4], in [5] and in assay [7] was “inactive” each time. For the same compound, the Potency entry in assay [8], in assay [18] and in assay [16] was “inactive” in each case. Also, the result in [6], in assay [10], in assay [11] and in assay [9] was inactive. Further, the activation in [14] was 0.75% (inactive).
Take `COc1cccc(OC)c1OCCNCC1COc2ccccc2O1` (stereo not drawn): the Potency entry in [1], in [2], in assay [3], in assay [4], in [5] and in [7] was “inactive” each time. In addition, the Potency result in assay [17], in assay [12], in [13], in assay [15], in assay [18] and in assay [16] was “inactive” in each case. Further, the outcome in assay [6], in assay [10], in assay [11] and in assay [9] was inactive. Moreover, the Potency in assay [8] was 0.316 µM (active). Besides, the activation in assay [14] was -3.69% (inactive). Besides, the viability change in assay [15] amounted to 4.98%.
